From the supplement of paper PMC10338343
± gives the standard deviation.

What follows are sequences tested on MILI (PIWIL2) piRISC loaded with L1MC piRNA (26 nt) (assay: pre-steady-state target cleavage rate (min^-1); guide: L1MC piRNA 5'p-UAACUAAAUACUAUGCAAGCUGUAGG; MIWI and MILI are mouse PIWI proteins and EfPiwi is from a freshwater sponge; tags in brackets are library labels; higher = faster piRNA-guided slicing of the target). Conditions: auxiliary factor: 500 nM mouse GTSF1.
In short: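 Sequencing of uncleaved targets, normalised to depth and to weakly complementary targets, was the readout of this Cleave-'n-Seq assay. A transcribed, DNA-blocked target RNA library (0.1 nM) was mixed with 1 nM active affinity-purified piRISC carrying one synthetic guide, with or without 500 nM GTSF1 partner protein, in HEPES–potassium acetate buffer at 33 °C for 0–8 or 0–960 min. Three trials were pooled, k3 was capped at 0.0001 min^-1, and a burst-and-steady-state fit gave the pre-steady-state cleavage rate.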

Sequence	pre-steady-state target cleavage rate
UCCUGGAUCAGCUUGCAUACUAUUUACAAA	0.0104 ± 0.0042
UCCUGGUUCAGCUUGCAUAGUAUUUUCAAA	0.0427 ± 0.016
UCCUGGAUGUCGAACGAUAGUAUUUAGUAUA	< 0.0001
UCCUGGAUGUCGUUGCAAAGUAUUUUGUUA	0.0092 ± 0.0056
UCCUGGUACAGCUUGCUUAGUAUUUUCAAA	0.0244 ± 0.0078
UCCUGGUACAGCUUGCUAAGUAUUUACAAA	0.0119 ± 0.0056
UCCUGGAUGAGCUUGCAUAGUAUUAUCAAA	0.00461 ± 0.0034
UCCUGGAACAGCUUGCAUAGUAAUUACUUA	0.023 ± 0.0082
UCCUGGAUGACCUUGCAUAGUAUUUACAAA	0.114 ± 0.033
UCCUGGAACAGCUUGCAUUGAAUUUAGUUA	0.0179 ± 0.006
UCCUGGAACAGCUUGCAAUGUAUUUAGAAA	0.0719 ± 0.018
UCCUGGAUGUCCUUGCAUAGUAUUUACAAA	0.0869 ± 0.025
UCCUGGAUGUCCAUGCAUUGUAUUUAGUUA	0.0108 ± 0.0042
UCCUGGAUGACCUUGCAUAGUAUUUAGUAA	0.152 ± 0.019
UCCUGGAUGUCGAACCAUAGUUAAUAGUUA	< 0.0001
UCCUCCUAGUCCUUGCAUAGUAUUUUCAAA	0.0344 ± 0.013
UCCUGGAUGUCCUAGCAUAGUAUUUUGUUA	0.0105 ± 0.0061

Sequence	pre-steady-state target cleavage rate
UCCUGGAUGUCGAAGCAUAGUAUAUUGUUA	0.00971 ± 0.0047
UCCUGGAACAGCUUGCAUUCUAUUUAGUUA	0.0609 ± 0.014
UCCUGGAUGUCGAUGCAUAGUAAUUUGUUA	0.00959 ± 0.0053
UCCUGGAUGUCGAUGCAUAGUAUUGAGUUA	0.0608 ± 0.013
UCCUGGAUGUGCUUGGAUAGUAUUUAGUAA	0.117 ± 0.021
UCCUGGAUGAGCUUGGAUAGUAUUUAGAUA	0.0187 ± 0.0061
UCCUGGAACAGCUUGCAUAGUAUAUACAAA	0.0873 ± 0.03
UCCUGGUACAGCUUGCAUAGUAUUUUCAUA	0.0352 ± 0.014
UCCUGGAACAGGUUGCAUAGUAUUUUCAAA	0.0435 ± 0.012
UCCUGGUACACGAUGCAUAGUAUUUAGUAA	0.186 ± 0.042
UCCUGCUACAGCUUGCGAUAGUAUUUAGUUA	0.0073 ± 0.0045
UCCUGGUAGUGCUUGCAUAGUAUUUUCAAA	0.00481 ± 0.0037
UCCUGGAACAGCUUGCAUACUAUUUACAAA	0.0166 ± 0.0064
UCCUGGAUGUCGAUGCAUAGUAUUUAGAUA	0.0384 ± 0.011
UCCUGGUUGUGCUUGCAUAGUAUUUACAAA	0.00786 ± 0.0048
UCCUGGUACAGCUUGCAAAGAAUUUAGUUA	0.00951 ± 0.0059
